The full list was thinned out, with hits kept by preference.
hDAT+cocaine = changed hDAT dopamine uptake under cocaine IC80, either direction, primary screen, cocaine antagonist project, cell-based, LLC-PK1 hDAT, [14C]-dopamine uptake, MLSMR; LLC-PK1 hDAT cells, [14C]-dopamine uptake with cocaine IC80; actives deviate in either direction; B-score at 10 µM; 110,000 compounds, 1.3% hits;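 active means Z score or B-score, a plate-position-corrected score, falls beyond the plate's 99.7% confidence bounds, in either direction; inactive means both scores lie inside the 99.7% bounds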;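 further: scored against the spread of the other compound wells on the same plate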
D1 allo mod = D1 CRE-luciferase signal change, two-sided – cell-based, HEK293 D1, dopamine EC30, D1 allosteric modulator project, primary screen | D(1A) dopamine receptor (Homo sapiens), P21728 | dopamine EC30 potentiation; actives deviate in either direction | B-score at 10 µM | 58,000 compounds, 5.9% hits;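 active means luminescence count or its row- and column-corrected plate score outside the 99.7% band of the plate's sample wells, on either side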
Target sequence (P21728 whole entry, looked up): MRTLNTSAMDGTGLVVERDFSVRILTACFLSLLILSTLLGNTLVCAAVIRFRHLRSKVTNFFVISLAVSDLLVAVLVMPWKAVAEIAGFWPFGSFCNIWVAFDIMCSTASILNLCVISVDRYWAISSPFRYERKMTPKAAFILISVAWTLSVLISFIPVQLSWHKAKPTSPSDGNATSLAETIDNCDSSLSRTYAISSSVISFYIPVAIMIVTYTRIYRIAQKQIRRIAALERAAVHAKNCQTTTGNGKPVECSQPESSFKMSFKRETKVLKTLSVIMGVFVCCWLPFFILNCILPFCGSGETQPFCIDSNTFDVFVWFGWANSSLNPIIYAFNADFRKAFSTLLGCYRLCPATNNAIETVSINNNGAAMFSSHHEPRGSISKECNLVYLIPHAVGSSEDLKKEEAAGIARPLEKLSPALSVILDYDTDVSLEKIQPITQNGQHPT
BAP1 inh = inhibitors of BAP1 deubiquitinase, primary screen, biochemical, Ub-AMC fluorescence, kinetic; 72,000 compounds, 0.48% hits; calls only at 20 µM; recombinant BAP1, Ub-AMC hydrolysis fluorescence kinetic; active compounds read low;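 active means activity remaining at or below 50% of control, provided the compound also passes the data quality filters; inactive means the rest, including low values that fail the filters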;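 further: 100% = DMSO wells rate and 0% = substrate alone blank rate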
D1 PAM confirm = D1 receptor positive allosteric modulators, retest, confirmation, cell-based, HEK293 D1, CRE-luciferase, duplicate; shares compounds with D1 allo mod; dopamine EC30 potentiation; active compounds read high; luminescence at 10 µM; 2,200 compounds, 88% hits; AID 642, 2007;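 active means luminescence in either of two replicates above the same-plate mean plus 3 SD of the low-dose dopamine control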
D1 ag no DA = D1 receptor agonism without dopamine, confirmation, mechanism study for D1 allosteric modulator project, cell-based, HEK293 D1, CRE-luciferase, secondary assay 1. luminescence, no dopamine; active compounds read high. AID 646, 2007. 1,900 compounds, 0.8% hits. shares compounds with D1 allo mod. luminescence at 10 µM; in the data active means luminescence above about 3900
Isoprot counter = counter-screen for D1 modulators: isoproterenol response in HEK293 cells | shares compounds with D1 allo mod | HEK293 D1 CRE-luciferase, isoproterenol EC30 counter-screen; active compounds read high | luminescence at 10 µM | 2,200 compounds, 63% hits | AID 647;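 active means luminescence in either replicate above plate mean of wells with a partly effective reference agonist dose plus 3 SD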;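 further: isoproterenol raises cAMP through native beta-adrenoceptor Gs so signal bypasses D1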
Numbers without * were called inactive.

For O=C(Nc1cccc(F)c1)c1cccc(Cl)c1 the results were BAP1 inh inactive.
For Nc1nc(N)nc(-c2ccccc2)n1 the results were hDAT+cocaine -0.54, D1 allo mod 0.98 and BAP1 inh inactive.
`COc1cc(C(=O)Nc2cc(-c3nc4cc(C)cc(C)c4o3)ccc2C)cc(OC)c1OC` gave BAP1 inh inactive.
For COc1ccc(OCc2nnc3n2N=C(c2ccc(OC)cc2)CS3)cc1 the results were hDAT+cocaine 2.2, D1 allo mod 9.7*, BAP1 inh inactive, D1 PAM confirm 13236* and Isoprot counter 4800*.
Screening CCn1c(=O)cc(SCC(=O)Nc2ccc3c(c2)OCO3)c2ccccc21 returned hDAT+cocaine 0.41, D1 allo mod 5.2*, BAP1 inh inactive, D1 PAM confirm 9432*, D1 ag no DA 1616 and Isoprot counter 3476.
For c1ccc(Cn2c(NCc3ccco3)nc3ccccc32)cc1 the results were hDAT+cocaine -0.36, D1 allo mod 12*, BAP1 inh inactive, D1 PAM confirm 14512*, D1 ag no DA 1716 and Isoprot counter 3016.
Screening Cc1ccc(-c2[nH]nc3c2C(c2ccoc2)C(C#N)=C(N)O3)cc1C (centres undefined) returned hDAT+cocaine -0.48, D1 allo mod 11*, BAP1 inh inactive, D1 PAM confirm 18284*, D1 ag no DA 1340 and Isoprot counter 4760*.
Cc1cc(C)c(NC(=O)CCC(=O)O)c(C)c1 was read as BAP1 inh inactive.
`Cc1ccc(-n2nc3c(c2NC(=O)C2CC2)CSC3)cc1` gave BAP1 inh inactive.
Screening COc1ccc(CNc2nc(NCc3ccc(OC)cc3)n(S(C)(=O)=O)n2)cc1 returned hDAT+cocaine 0.13, D1 allo mod 4.7*, BAP1 inh inactive, D1 PAM confirm 9448*, D1 ag no DA 1620 and Isoprot counter 4064*.
COc1ccc(N2CCN(Cc3nc4ccccc4c(=O)[nH]3)CC2)cc1 was read as hDAT+cocaine -0.19, D1 allo mod -0.035 and BAP1 inh inactive.
`CCOC(=O)c1c(N)sc(C(=O)N2CCCCC2)c1C` gave hDAT+cocaine 0.26.
`COc1ccc(C2CC(c3ccc(Cl)cc3Cl)n3nc(N)nc3N2)cc1` (centres undefined) gave hDAT+cocaine -0.48, D1 allo mod 1.2 and BAP1 inh inactive.
Screening COc1ccc(C2NC(=O)NC(C)=C2C(=O)Nc2ccccc2)cc1 (centres undefined) returned BAP1 inh inactive.
`COC(=O)c1sc2ccccc2c1NC(=O)c1ccc(OC)cc1OC` gave BAP1 inh inactive.
For CC(C)C1Cc2c(C#N)c(N)n(C)c(=S)c2CO1 (centres undefined) the results were hDAT+cocaine -0.38, D1 allo mod 9.8*, BAP1 inh inactive, D1 PAM confirm 11952*, D1 ag no DA 1676 and Isoprot counter 3308*.
For CCn1ccc(C(=O)Nc2ccc(Cl)cn2)n1 the results were hDAT+cocaine 0.52, D1 allo mod -0.041 and BAP1 inh inactive.
CCOc1ccc2nc(NC(=O)CSc3nc4c(c(=O)n(C)c(=O)n4C)n3C(C)C)sc2c1 was read as D1 allo mod 4*, BAP1 inh inactive, D1 PAM confirm 10912*, D1 ag no DA 1684 and Isoprot counter 4712*.
O=C(c1nn2c(c1Cl)NC(c1cccs1)CC2C(F)(F)F)N1CCN(C(c2ccccc2)c2ccccc2)CC1 (centres undefined) was read as BAP1 inh inactive.
Nc1nc(Cl)nc2c1ncn2[C@H]1C[C@H](O)[C@@H](CO)O1 was read as hDAT+cocaine 0.3, D1 allo mod 7.5*, BAP1 inh inactive, D1 PAM confirm 10544*, D1 ag no DA 1496 and Isoprot counter 3904*.
`O=C(Nc1ccc([N+](=O)[O-])cc1Cl)c1cccc(C(=O)Nc2ccc([N+](=O)[O-])cc2Cl)n1` gave BAP1 inh inactive.
Screening CCc1cc2c(=O)c(Oc3ccccc3)c(C(F)(F)F)oc2c(CN(C)C)c1O returned BAP1 inh inactive.
Cc1ccc(NC2OCC(O)C(O)C2O)cc1[N+](=O)[O-] (centres undefined) was read as BAP1 inh inactive.
For O=C1CSc2ccccc2N1Cc1ccccc1F the results were hDAT+cocaine 0.053, D1 allo mod 3.5*, BAP1 inh inactive, D1 PAM confirm 6672*, D1 ag no DA 1472 and Isoprot counter 2720.
Screening Cc1ccc(-c2nnc3n2N=C(c2ccccc2Br)CS3)cc1 returned hDAT+cocaine 1.4, D1 allo mod 16*, BAP1 inh inactive, D1 PAM confirm 15256*, D1 ag no DA 1688 and Isoprot counter 5504*.
`CCOC(=O)Cc1nnc(NC(=O)c2ccccc2OC)s1` gave hDAT+cocaine -0.092, D1 allo mod -0.73 and BAP1 inh inactive.
CCN(CC)S(=O)(=O)c1ccc(C(=O)Nc2nnc(-c3ccc(C)cc3)s2)cc1 was read as BAP1 inh inactive.
Cc1ccccc1NC(=O)C(c1ccc([N+](=O)[O-])cc1)N1CCOCC1 (centres undefined) was read as BAP1 inh inactive.
`O=C(CCCCCN1C(=O)c2ccccc2C1=O)NCc1ccccc1` gave BAP1 inh inactive.
For CC(C)CC1(C)NC(=O)NC1=O (centres undefined) the results were hDAT+cocaine -0.45, D1 allo mod 3*, BAP1 inh inactive, D1 PAM confirm 6352, D1 ag no DA 1712 and Isoprot counter 2472.
O=C(Nc1nc2ccc(Cl)cc2s1)c1cccc([N+](=O)[O-])c1 was read as BAP1 inh inactive.
For COc1cc(NC(=O)c2nn3c(C(F)(F)F)cc(-c4ccccc4)nc3c2Br)cc([N+](=O)[O-])c1 the results were BAP1 inh inactive.
For CCOC(=O)c1c(NC(=O)c2ccc([N+](=O)[O-])cc2Cl)sc2c1CCC(CC)C2 (centres undefined) the results were BAP1 inh inactive.

Compound activity as filed in PubChem.
